Counter-ions that a name gives are not always drawn. ± gives the standard deviation of the averaged measurements.
Each compound was assayed on mESC LDLR-Dup GFP reporter (SpCas9 MH-deletion repair) (assay: fraction of GFP+ cells relative to DMSO control (fold change); higher = more MH-deletion repair to in-frame LDLR (or more editing)). Conditions: 2 µM; 7 days post-transfection.
`O=C(Nc1ccc(O)c(C(=O)O)c1)c1cccc(NC(=O)c2ccco2)c1` was tested, and the “fraction of GFP+ cells” value was 1.66 ± 0.41.
For `C=C1CC[C@H](O)C/C1=C/C=C1\CCC[C@]2(C)[C@@H]([C@H](C)/C=C/[C@H](C)C(C)C)CC[C@@H]12` [Vitamin D2], the “fraction of GFP+ cells” value was 1.43 ± 0.26.
For `CC(C)(Oc1ccc(C(=O)c2ccc(Cl)cc2)cc1)C(=O)O` [Fenofibric acid], the “fraction of GFP+ cells” value was 2.08 ± 0.55.
For `CC(C)(CNC(=O)c1cccc(-c2noc(C(F)(F)F)n2)c1)c1coc(-c2ccccc2)n1`, the “fraction of GFP+ cells” value was 0.849 ± 0.2.
With `Cc1cnc(NC(=O)Nc2cc(Br)c(C)cc2OC[C@@H]2CNCCO2)cn1` the “fraction of GFP+ cells” value was 1.14 ± 0.08.
`O=NN(CCCl)C(=O)NC1CCCCC1` [Lomustine] was tested, and the “fraction of GFP+ cells” value was 1.11 ± 0.11.
With `CN(CCOc1ccc(CC2SC(=O)NC2=O)cc1)c1ccccn1` (stereo not given) [Rosiglitazone] the “fraction of GFP+ cells” value was 1.48 ± 0.26.
`CCCCCCCCCC(=O)N[C@@H](Cc1c[nH]c2ccccc12)C(=O)N[C@H](CC(N)=O)C(=O)N[C@@H](CC(=O)O)C(=O)N[C@@H]1C(=O)NCC(=O)N[C@@H](CCCN)C(=O)N[C@@H](CC(=O)O)C(=O)N[C@H](C)C(=O)N[C@@H](CC(=O)O)C(=O)NCC(=O)N[C@H](CO)C(=O)N[C@@H]([C@H](C)CC(=O)O)C(=O)N[C@@H](CC(=O)c2ccccc2N)C(=O)O[C@@H]1C` [Daptomycin] was tested, and the “fraction of GFP+ cells” value was 1.25 ± 0.27.
In the case of `Cc1cnc(-c2ccccc2C(C)C)nc1NCc1ccc(-n2ccnn2)cc1`, the “fraction of GFP+ cells” value is reported as 0.373 ± 0.22.
`NC[C@@](O)(c1ccc(Cl)cc1)c1ccc(-c2cn[nH]c2)cc1` was tested, and the “fraction of GFP+ cells” value was 1.33 ± 0.93.
For `O=C(Nc1ccncc1)c1cc([N+](=O)[O-])ccc1Cl`, the “fraction of GFP+ cells” value was 1.74 ± 0.44.
For `Nc1nc(N)c(N=O)c(OCC2CCCCC2)n1`, the “fraction of GFP+ cells” value was 0.999 ± 0.11.
With `O=C(CCCCCCC(=O)Nc1ccc([C@H]2O[C@@H](CSc3nc(-c4ccccc4)c(-c4ccccc4)o3)C[C@@H](c3ccc(CO)cc3)O2)cc1)NO` [Tubacin] the “fraction of GFP+ cells” value was 0.972 ± 0.16.
For `NCCOc1cc(C(=O)Nc2cc(OCCN)c3ccccc3n2)nc(C(=O)Nc2cc(OCCN)c3ccccc3n2)c1` [Pyridostatin Trifluoroacetate Salt], the “fraction of GFP+ cells” value was 0.824.
With `C[C@H]1COc2c(N3CCN(C)CC3)c(F)cc3c(=O)c(C(=O)O)cn1c23` [Levofloxacin] the “fraction of GFP+ cells” value was 0.954 ± 0.01.
With `CCn1cc(C(=O)O)c(=O)c2ccc(C)nc21` [Nalidixic acid] the “fraction of GFP+ cells” value was 1.08 ± 0.015.
`Cc1nc(=O)c2cc(CN(C)c3ccc(C(=O)N[C@@H](CCC(=O)O)C(=O)O)s3)ccc2[nH]1` [Raltitrexed] was tested, and the “fraction of GFP+ cells” value was 2.3 ± 1.
For `O=c1c(O)c(-c2ccc(O)c(O)c2)oc2cc(O)cc(O)c12` [Quercetin], the “fraction of GFP+ cells” value was 1.4 ± 0.93.
For `Nc1nc(NC2CC2)cc(-c2cccc(Cl)c2Cl)n1`, the “fraction of GFP+ cells” value was 0.918 ± 0.2.
`Nc1[nH]cnc2ncnc1-2` [Adenine sulfate] was tested, and the “fraction of GFP+ cells” value was 1.1 ± 0.025.
With `O=C(c1ccc(Cl)cc1Cl)n1nnc2ccccc21` the “fraction of GFP+ cells” value was 0.756 ± 0.056.
For `COc1c2ccoc2cc2oc(=O)ccc12` [Bergapten], the “fraction of GFP+ cells” value was 0.969 ± 0.32.
`CC(C)c1cnn2c(NCc3ccccc3)cc(NCCCCCCN)nc12` was tested, and the “fraction of GFP+ cells” value was 1.07 ± 0.18.
`O=C(NC(NC(=S)Nc1ccc(F)c([N+](=O)[O-])c1)C(Cl)(Cl)Cl)C(c1ccccc1)c1ccccc1` (stereo not given) was tested, and the “fraction of GFP+ cells” value was 0.561 ± 0.13.
For `CC(C)(Oc1ccc(C2CC2(Cl)Cl)cc1)C(=O)O` (stereo not given) [Ciprofibrate], the “fraction of GFP+ cells” value was 1.74 ± 0.1.
`Cc1ncc([N+](=O)[O-])n1CCO` [Metronidazole] was tested, and the “fraction of GFP+ cells” value was 0.96 ± 0.35.
With `CO[C@H]1/C=C/O[C@@]2(C)Oc3c(C)c(O)c4c(O)c(c(/C=N/N5CCN(C)CC5)c(O)c4c3C2=O)NC(=O)/C(C)=C\C=C\[C@H](C)[C@H](O)[C@@H](C)[C@@H](O)[C@@H](C)[C@H](OC(C)=O)[C@@H]1C` [Rifampin] the “fraction of GFP+ cells” value was 2.38 ± 0.52.
For `Nc1nc(=O)c2c([nH]1)NC[C@H](CNc1ccc(C(=O)N[C@@H](CCC(=O)O)C(=O)O)cc1)N2C=O` [Calcium Levofolinate], the “fraction of GFP+ cells” value was 1.1 ± 0.47.
For `O=c1ccc2cc3ccoc3cc2o1` [Psoralen], the “fraction of GFP+ cells” value was 1.11 ± 0.41.
In the case of `C/C(=C\C(=O)Nc1ccccc1C(=O)O)c1ccc2ccccc2c1`, the “fraction of GFP+ cells” value is reported as 0.984 ± 0.45.
`O=C(Nc1ccccc1)c1cc([N+](=O)[O-])ccc1Cl` was tested, and the “fraction of GFP+ cells” value was 1.96 ± 0.34.
With `C=CCc1ccc(O)c(-c2cc(CC=C)ccc2O)c1` [Magnolol] the “fraction of GFP+ cells” value was 0.713 ± 0.084.
With `CS(=O)(=O)OCCCCOS(C)(=O)=O` [Busulfan] the “fraction of GFP+ cells” value was 1.36 ± 0.93.
In the case of `Nc1nc(OCC2CCCCC2)c2[nH]cnc2n1`, the “fraction of GFP+ cells” value is reported as 0.88 ± 0.14.
In the case of `O=C(O)c1cc2cccc([N+](=O)[O-])c2[nH]1`, the “fraction of GFP+ cells” value is reported as 1.04 ± 0.19.
With `Nc1[nH]cnc2ncnc1-2` [Adenine HCl] the “fraction of GFP+ cells” value was 1.31 ± 0.32.
With `COc1cc(N2CCN(C)CC2)ccc1Nc1nccc(-c2cn(C)c3cnccc23)n1` the “fraction of GFP+ cells” value was 0.577 ± 0.5.
`Cc1cc([N+](=O)[O-])ccc1NS(=O)(=O)c1cc(Cl)ccc1Cl` was tested, and the “fraction of GFP+ cells” value was 1.64 ± 0.13.
`CC(NC(=O)c1ccccc1/N=C/c1c(O)ccc2ccccc12)c1ccccc1` (stereo not given) [Sirtinol] was tested, and the “fraction of GFP+ cells” value was 1.45 ± 0.24.
With `O=CN1CC/C(=C/c2ccc3c(c2)OCO3)C1=O` the “fraction of GFP+ cells” value was 0.833 ± 0.28.
